{"source": "PubChem BioAssay", "data": [{"experiment": "COS7 lysate on small-molecule microarray, probe aHis, 635 nm (AID 1123);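 further: z-score combines 667nm fluorescence intensity with signal-to-noise per printed compound spot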", "details": "COS7 cell lysate, fluorescence, higher = more signal", "values": [{"smiles": "[N-]=[N+]=Nc1ccccc1C[C@@]1(C(=O)N2CCOCC2)N=C(c2ccc(OCCCO)cc2)O[C@@H]1c1ccccc1", "composite z-score": 2.59}, {"smiles": "[N-]=[N+]=Nc1ccccc1C[C@]1(C(=O)O)COC(c2ccc(OCCCO)cc2)=N1", "composite z-score": 0.143}, {"smiles": "COCCOC(=O)N1C(=O)[C@@]2(c3cc(C#CC4=CCCCC4)ccc31)[C@H](c1ccccc1OCCO)N1[C@H](c3ccccc3)[C@H](c3ccccc3)OC(=O)[C@H]1[C@@H]2C(=O)N1CCN(c2ncccn2)CC1", "composite z-score": 0.634}, {"smiles": "O=C1O[C@@H](c2ccccc2)[C@@H](c2ccccc2)N2[C@@H](c3ccc(OCCO)cc3)[C@]3(C(=O)Nc4ccc(C#CC5=CCCCC5)cc43)[C@@H](C(=O)NC[C@H](O)c3ccccc3)[C@H]12", "composite z-score": 1.57}, {"smiles": "[N-]=[N+]=Nc1ccccc1C[C@]1(C(=O)NCCN2CCOCC2)COC(c2ccc(OCCCO)cc2)=N1", "composite z-score": 1.87}, {"smiles": "O=C1OCCC=C[C@H]2OC34C=CCN(Cn5nnc6ccccc65)C(=O)[C@H]3N(CCCO)C(=O)[C@@H]4C12", "note": "(stereo not given in full)", "composite z-score": -1.05}, {"smiles": "CC(C)[Si](C#C[Si](C(C)C)(C(C)C)C(C)C)(O[C@H](c1ccccc1)c1cn(Cc2ccccc2)nn1)C(C)C", "composite z-score": -0.366}, {"smiles": "CC(C)N1C(=O)C[C@@](C(=O)O)(c2ccc([N+](=O)[O-])cc2)[C@H]1c1ccc(CO)cc1", "composite z-score": 1.52}, {"smiles": "C=CCC(OC(C)=O)[C@@H]1[C@@H](N(Cc2ccc(-c3ccccc3)cc2)C(=O)c2ccc(-c3ccccc3)cc2)c2cc(OCCCO)ccc2N1C(=O)c1ccc2ccccc2c1", "note": "(stereo not given in full)", "composite z-score": 0.937}, {"smiles": "COc1ccc([Si](C)(C)[C@@H]2[C@@H](CCO)O[C@]3(C(=O)N(Cc4ccccc4)c4ccc(N5CCOC5=O)cc43)[C@H]2C)cc1", "composite z-score": 0.747}, {"smiles": "[N-]=[N+]=Nc1ccccc1C[C@]1(C(=O)NCC(O)CO)COC(c2ccc(OCCCO)cc2)=N1", "note": "(stereo not given in full)", "composite z-score": 2.09}, {"smiles": "CN(C)CCCCCCNC(=O)[C@@H]1C[C@@H]2C(=O)N3CCC[C@H]3C(=O)N2[C@@H]1c1cccc(OCCO)c1", "composite z-score": 2.73}, {"smiles": "CCOC(=O)C[C@H]1[C@H](OC(=O)c2cc3ccccc3oc2=O)[C@@H](NC(=O)c2ccccc2)c2cc(OCCCO)ccc2N1C(=O)c1ccccc1", "composite z-score": 0.236}, {"smiles": "O=C1C2C=CC(C(O)c3cccc(O)c3)N(Nc3ccc([N+](=O)[O-])cc3)C2C(=O)N1c1ccccc1", "note": "(stereo not given)", "composite z-score": 0.762}, {"smiles": "C=CC[C@@]1(C(=O)NCCCOC)N=C(c2ccc(OCCCO)cc2)O[C@@H]1c1ccccc1", "composite z-score": 3.2}, {"smiles": "CCCCC(=C=CC[C@H](O)c1ccc(OCCO)cc1)CCO", "composite z-score": 1.55}, {"smiles": "C=C(C(=O)CC[C@H](OC(=O)c1ccccc1-c1ccccc1C(=O)O)c1cccc(OCCO)c1)C(C)C", "composite z-score": 0.715}, {"smiles": "COC(=O)[C@]1(CCS(=O)(=O)c2ccccc2)N=C(c2ccc(OCCCO)cc2)O[C@@H]1c1ccccc1N=[N+]=[N-]", "composite z-score": 2.93}, {"smiles": "C=C(/C(=C/C[C@H](OC(=O)c1ccncc1)c1ccc(CO)o1)c1cnc2ccccc2c1)C(C)C", "composite z-score": 0.75}, {"smiles": "CC[C@@H]1C=C(C(=O)O)[C@H](c2ccc(C#N)cc2)N1S(=O)(=O)c1ccc(C)cc1", "composite z-score": 3.03}, {"smiles": "CCCCCCCCCCC(O)C1C=CC2C(=O)N(c3ccccc3)C(=O)C2N1Nc1ccc(C#N)cc1", "note": "(stereo not given)", "composite z-score": 1.53}, {"smiles": "CC[C@@H]1C=C(C(=O)O)[C@H](c2ccccc2)N1S(=O)(=O)c1ccc(C)cc1", "composite z-score": 2.24}, {"smiles": "O=C1O[C@H](c2ccccc2)[C@H](c2ccccc2)N2[C@H]1[C@@H](C(=O)O)[C@]1(C(=O)Nc3ccc(C#CCCO)cc31)[C@H]2c1ccccc1OCCO", "composite z-score": 0.676}, {"smiles": "O=C1C2C=CC(C(O)c3ccco3)N(Nc3ccccc3F)C2C(=O)N1c1ccccc1", "note": "(stereo not given)", "composite z-score": 1.85}, {"smiles": "COc1ccc([Si](C)(C)[C@@H]2[C@@H](CCO)O[C@]3(C(=O)N(Cc4cccc(NC(=O)[C@H](C)O)c4)c4ccccc43)[C@H]2C)cc1", "composite z-score": 1.61}, {"smiles": "CC(C)N1C(=O)C[C@@](C(=O)NC2CC2)(c2ccc([N+](=O)[O-])cc2)[C@H]1c1ccc(CO)cc1", "composite z-score": 2.95}, {"smiles": "Oc1ccc2cc[n+](Cc3cc4c(cc3Br)OCO4)cc2c1", "composite z-score": -0.129}, {"smiles": "CCOC(=O)C[C@H]1[C@H](OC(=O)c2ccc(-c3ccccc3)cc2)[C@@H](NC(=O)CC(C)C)c2cc(OCCCO)ccc2N1C(=O)c1ccc2ccccc2n1", "composite z-score": 1.19}, {"smiles": "CCCCC(CC)C(O)C1C=CC2C(=O)N(c3ccccc3)C(=O)C2N1Nc1ccccc1F", "note": "(stereo not given)", "composite z-score": 2.75}, {"smiles": "CCOC(=O)C[C@H]1[C@H](OC(=O)c2ccccc2-c2ccccc2)[C@@H](NC(=O)c2ccc3ccccc3n2)c2cc(OCCCO)ccc2N1C(=O)Cc1ccc(OC)cc1", "composite z-score": 0.428}, {"smiles": "COCCCNC(=O)[C@@]1(CCC(=O)OC(C)(C)C)N=C(c2ccc(OCCCO)cc2)O[C@H]1c1ccccc1N=[N+]=[N-]", "composite z-score": 2.01}, {"smiles": "OCCCC1=CC(c2ccc(CN3CCCC3)cc2)N(Cc2cc3c(cc2Br)OCO3)CC1", "note": "(stereo not given)", "composite z-score": -0.437}, {"smiles": "CCOC(=O)C[C@H]1[C@H](OC(=O)Cc2ccc3c(c2)OCO3)[C@@H](NC(=O)C2CCCCC2)c2cc(OCCCO)ccc2N1C(=O)c1ccccc1", "composite z-score": 0.469}, {"smiles": "COCC(=C=CC[C@H](O)c1ccccc1OCCO)C[C@H](O)c1ccccn1", "composite z-score": -0.0733}, {"smiles": "[N-]=[N+]=NCc1ccccc1[C@@H]1OC(c2ccc(OCCCO)cc2)=N[C@]1(CCS(=O)(=O)c1ccccc1)C(=O)O", "composite z-score": 1.6}]}]}
